PubChem BioAssay (NCI)
The panel holds about 79,000 compounds, 15% with a hit somewhere; the sample as a whole holds those more often. Values without a mark were called inactive. Active and inactive are the calls of the source. No stated cut-off is given here; in the data, active means growth inhibition above about 70%; inactive means the rest.

Key:
[1] = NCI Yeast Anticancer Drug Screen. Data for the rad50 strain (AID 155);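 further: 0% = growth of vehicle-only cultures of the same strain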; conditions: S. cerevisiae rad50 strain growth inhibition, active compounds read high
Outline: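 DNA repair mutant yeast, compound exposure, growth read-out; inhibition is taken relative to vehicle.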

[2] = NCI Yeast Anticancer Drug Screen. Data for the mec2-1 strain (AID 157); conditions: S. cerevisiae mec2-1 strain, active compounds read high
Outline: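 Cells of the genetically defined mec2-1 yeast strain are incubated with test compound. Inhibition of growth is calculated against vehicle-treated controls.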

[3] = NCI Yeast Anticancer Drug Screen. Data for the sgs1 mgt1 strain (AID 161);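 further: 0% = growth of cultures given vehicle only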; conditions: S. cerevisiae sgs1 mgt1 strain, active compounds read high
Outline: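 Read-out: growth inhibition vs vehicle controls. Cells: mutant yeast strain deficient in DNA damage repair.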

[4] = NCI Yeast Anticancer Drug Screen. Data for the cln2 rad14 strain (AID 165);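 further: 0% = growth equal to vehicle treated cultures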; conditions: S. cerevisiae cln2 rad14 strain, active compounds read high
Outline: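 The screen exposed genetically defined yeast (cln2 rad14) to test compounds and scored growth inhibition relative to vehicle-treated controls.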

[5] = NCI Yeast Anticancer Drug Screen. Data for the bub3 strain (AID 167); conditions: S. cerevisiae bub3 mutant strain, active compounds read high
Outline: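 In this screen, a yeast mutant lacking normal mitotic checkpoint function is challenged with compound. Relative growth versus vehicle gives the inhibition value.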

[6] = NCI Yeast Anticancer Drug Screen. Data for the mlh1 rad18 strain (AID 175); conditions: S. cerevisiae mlh1 rad18 strain growth inhibition, active compounds read high
Outline: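 Compound-treated yeast growth, normalised to vehicle controls. Strain bears defined DNA repair mutations.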

[7] = at 5.0 µM (retest, dose inferred, filed as 0.5)
[8] = at 50.0 µM (retest, dose inferred, filed as 5.0)

Row | SMILES | growth inhibition [1, 7] [%] | growth inhibition [1, 8] | growth inhibition ([1]; at 50.0 µM) | growth inhibition [2, 7] [%] | growth inhibition [2, 8] | growth inhibition ([2]; at 50.0 µM) | growth inhibition [3, 7] [%] | growth inhibition [3, 8] | growth inhibition ([3]; at 50.0 µM) | growth inhibition [4, 7] [%] | growth inhibition [4, 8] | growth inhibition ([4]; at 50.0 µM) | growth inhibition [5, 7] [%] | growth inhibition [5, 8] | growth inhibition ([5]; at 50.0 µM) | growth inhibition [6, 7] [%] | growth inhibition [6, 8] | growth inhibition ([6]; at 50.0 µM)
1 | C=C1C(=O)OC2CC3(C)CCCC(C)C3=CC12 (stereo not given) | 18 | 27% | 49.5% | 10 | 56% | 46.9% | 15 | 49% | 80% (active) | 7 | 25% | 16.2% | 14 | 63% | 78.8% (active) | 14 | 41% | 25%
2 | CCOc1ccc(NC(=O)/C(=N\N)C(C(=O)OC)c2nc3ccc(Cl)cc3[nH]c2=O)cc1 (stereo not given) | -14 | -17% | -12.9% | -1 | -10% | -13.1% | -8 | -3% | -24.4% | -25 | -8% | 80.2% (active) | -6 | 5% | -26.5% | -7 | -8% | -1.5%
3 | O=C(O)c1ccc2c(c1)C(=O)c1ccccc1C2=O | -1 | 33% | 95.9% (active) | -1 | 28% | 99.3% (active) | 3 | 26% | 91.2% (active) | -1 | 30% | 14.2% | 1 | 31% | 98.7% (active) | -2 | 41% | 96.5% (active)
4 | NC(=S)N/N=C\c1nccc2c(C(F)(F)F)cccc12 | -4 | 96% (active) | 89% (active) | 2 | 96% (active) | 91.4% (active) | 6 | 96% (active) | 90.5% (active) | -10 | 94% (active) | 88.2% (active) | -5 | 95% (active) | 89.7% (active) | 7 | 95% (active) | 89.2% (active)
5 | CC1(C)CCC[C@]2(C)[C@@H](C=O)C(C=O)=CC[C@@H]12 | 25 | 90% (active) | 91.3% (active) | 23 | 96% (active) | 90.8% (active) | 22 | 84% (active) | 88.4% (active) | 23 | 81% (active) | 90.2% (active) | 19 | 88% (active) | 90.3% (active) | 21 | 91% (active) | 86.9% (active)
6 | CCOC(=O)/C(=C\c1ccc2ccccc2c1)P(=O)(OCC)OCC | -3 | 59% | 78.2% (active) | 3 | 81% (active) | 79.5% (active) | 9 | 66% | 72% (active) | 30 | 69% | 65.4% | 29 | 88% (active) | 74% (active) | 17 | 88% (active) | 59.3%
7 | CN1CCC(CN2c3ccccc3Sc3ccccc32)C1 (stereo not given) | 2 | 16% | 38.5% | 2 | -27% | -22.9% | -8 | 11% | 21.1% | -17 | -1% | 51.2% | 26 | 6% | 19.4% | 11 | 16% | 32.2%
8 | CN(C)c1ccc2cc3c(cc2c1)Oc1ccccc1N3.[Cl][Zn][Cl] | 36 | 90% (active) | 84.2% (active) | 38 | 95% (active) | 85% (active) | 37 | 94% (active) | 87.8% (active) | 29 | 94% (active) | 83.9% (active) | 48 | 95% (active) | 83.8% (active) | 42 | 91% (active) | 83.3% (active)
9 | CC(=O)c1ccc2c(c1)CCc1ccccc1-2 | 2 | 85% (active) | 12.5% | -33 | 49% | -8.9% | 2 | 55% | 36.1% | 2 | 8% | 52.5% | 45 | 89% (active) | 30.4% | 1 | 79% (active) | 15.9%
10 | COc1ccc2c(c1)c(CC(=O)O)c(C)n2C(=O)c1ccc(Cl)cc1 | -1 | 37% | 82.2% (active) | 1 | 57% | 48.2% | 2 | 54% | 88.7% (active) | 1 | 32% | 80.7% (active) | 1 | 30% | 51.1% | -1 | 39% | 72% (active)
